Screening results deposited in PubChem by University of Kansas High Throughput Screening Laboratory.
Pf apPOL block – Pf-apPOL DNA polymerase inhibition; Recombinant Pf-apPOL, molecular beacon fluorescence, 1.5 h; inhibition, % at 10 µM; hit rate 0.25% among 210,000
mHTT-CaM PPI inh – mHTT-calmodulin interaction abrogation; inhibition, % at 15 µM; AID 1671202; AlphaScreen His-mHTT/GST-CaM binding, luminescence; P42858; hit rate 3.6% among 190,000;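 note: 0% = both proteins with DMSO and 100% = one protein alone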
Numbers without * were called inactive; ! = not confirmed by another sample. Most compounds without a hit are left out; they make up all but 3.5% or so of the library. Cut-off read from the data, not from the text of the source: active = inhibition above about 50%; inactive = the rest.

Results for O=C(Nc1nc(-c2cc([N+](=O)[O-])cs2)cs1)c1cc(-c2ccco2)on1 ?
Pf apPOL block: 4; mHTT-CaM PPI inh: -10

How did CC12CC3CC(C1)CC(C(=O)O)(C3)C2 do in these assays?
Pf apPOL block: -5; mHTT-CaM PPI inh: -3

Results for O=C(C[n+]1cc(Br)cc2ccccc21)c1ccccc1 ?
Pf apPOL block: 1; mHTT-CaM PPI inh: 60*

What do the screens show for `COc1ccccc1-c1noc(C2CCCN2C(=O)c2cccnc2SC)n1` (configuration not stated)?
Pf apPOL block: 3; mHTT-CaM PPI inh: 8

Results for CC(=O)N1CCc2[nH]c3ccc(C(=O)N4CCN(C(C)C)CC4)cc3c2C1 ?
Pf apPOL block: -3; mHTT-CaM PPI inh: 14

Results for O=C(Nc1cc(-c2ccco2)nn1-c1cc(C(F)(F)F)cc(C(F)(F)F)c1)C1CCC1 ?
Pf apPOL block: 91*

How did COc1ccc(-n2nc(C(=O)Nc3ccc(F)cc3)c3ccccc3c2=O)c(OC)c1 do in these assays?
Pf apPOL block: -4; mHTT-CaM PPI inh: -7

What do the screens show for `Brc1cc2c(cc1[C@H]1Nc3ccccc3[C@H]3C=CC[C@H]31)OCO2`?
Pf apPOL block: 6

Results for Cc1nc(CC(=O)NC2CCc3[nH]c4cc(Cl)cc(Cl)c4c3C2)c(C)s1 (configuration not stated) ?
Pf apPOL block: 1; mHTT-CaM PPI inh: 78*

How did COCOCCn1cc(CN2CCS(=O)(=O)N(Cc3ccc(-c4ccccc4)cc3)C(C(C)C)C2=O)nn1 (configuration not stated) do in these assays?
Pf apPOL block: -22; mHTT-CaM PPI inh: 54*

How did CN(C)S(=O)(=O)c1ccc(C(=O)Nc2nc(-c3cccs3)cs2)cc1 do in these assays?
Pf apPOL block: -6; mHTT-CaM PPI inh: 13

How did O=C(CSCc1ccccc1)N1CCC(c2nnc(-c3ccco3)s2)CC1 do in these assays?
Pf apPOL block: -6; mHTT-CaM PPI inh: -5

Results for CCC(C)NC(=O)C1CC(c2ccc(F)c(C)c2)CN(C(=O)c2ccccc2)C1 (configuration not stated) ?
Pf apPOL block: 2; mHTT-CaM PPI inh: 96*

Results for CN(N)c1nc(N2CCOCC2)nc(N2CCOCC2)n1 ?
Pf apPOL block: -7; mHTT-CaM PPI inh: 1

What do the screens show for `CNC(=O)c1cc(Nc2nnc(-c3ccc(O)cc3)c3ccccc23)ccc1OC`?
Pf apPOL block: -15; mHTT-CaM PPI inh: 19

What do the screens show for `CN1C(=O)S/C(=C/c2cc(Cl)c(O)c(Br)c2)C1=O`?
Pf apPOL block: 0; mHTT-CaM PPI inh: 8

What do the screens show for `COc1cccc(/C=C2\Cc3ccccc3C2=O)c1OC`?
Pf apPOL block: -5; mHTT-CaM PPI inh: -2

How did CCC(C(=O)O)N1C(=O)C(=CC=Cc2ccco2)SC1=S (configuration not stated) do in these assays?
Pf apPOL block: 94*; mHTT-CaM PPI inh: 41

Results for Cc1ccc(C)c(CN2C(=O)NC3(CCN(C(=O)c4nccc5ccccc45)CC3)C2=O)c1 ?
Pf apPOL block: -6; mHTT-CaM PPI inh: 34

What do the screens show for `CNC(=O)N1CCCC(c2cccc(C(=O)N3CCN(c4ccccc4)CC3)c2)C1` (configuration not stated)?
Pf apPOL block: -7; mHTT-CaM PPI inh: -1

How did COc1ccc(C2C(C#N)C(=O)NC(=O)C2[n+]2ccccc2)cc1 (configuration not stated) do in these assays?
Pf apPOL block: -8; mHTT-CaM PPI inh: 2

What do the screens show for `COc1cccc(C2=NN(C(=O)CN3CCCCC3)C(c3ccccc3C)C2)c1` (configuration not stated)?
Pf apPOL block: -5; mHTT-CaM PPI inh: 61*

What do the screens show for `CCOC(=O)C(=CNNc1ccnc2cc(Cl)ccc12)C(=O)OCC`?
Pf apPOL block: -7

Results for COc1ccc(OC)c(C=C2Oc3cc(O)cc(C)c3C2=O)c1 ?
Pf apPOL block: 4; mHTT-CaM PPI inh: -6

What do the screens show for `COc1ccc(C(C[N+](=O)[O-])c2c[nH]c3ccccc23)cc1` (configuration not stated)?
Pf apPOL block: -2; mHTT-CaM PPI inh: 36

What do the screens show for `O=C1CC(c2ccccc2)CC2=C1C(c1ccc(F)c(Br)c1)Nc1ccccc1N2` (configuration not stated)?
Pf apPOL block: -5; mHTT-CaM PPI inh: 59*

How did COc1cccc(CNC(=O)N2CCC(c3nc(C(=O)N4CCCCC4)c(C)o3)CC2)c1 do in these assays?
Pf apPOL block: -9; mHTT-CaM PPI inh: 0

Results for Cc1cccc(C(=O)Nc2c3c(nn2C(C)(C)C)CS(=O)(=O)C3)c1 ?
Pf apPOL block: -1; mHTT-CaM PPI inh: 1

Results for C[C@H](c1ccccc1)N1C[C@H](COCc2ccccc2)Oc2cc(N3CC[C@H](O)C3)ccc2S1(=O)=O ?
Pf apPOL block: -4; mHTT-CaM PPI inh: 72*

What do the screens show for `COc1cc(Cl)c(C)cc1NC(=O)c1cccnc1`?
Pf apPOL block: 97*; mHTT-CaM PPI inh: -5

What do the screens show for `Cc1ccc(NC(=O)c2ccc([N+](=O)[O-])c(C)c2)cc1Cl`?
Pf apPOL block: -6; mHTT-CaM PPI inh: -2

Results for COc1cc(C=O)cc(Cl)c1OCc1cccc(F)c1 ?
Pf apPOL block: -14; mHTT-CaM PPI inh: -74

What do the screens show for `CN(CC(=O)N1N=C(c2cccn2C)CC1c1ccccc1)C(=O)C1CCC1` (configuration not stated)?
Pf apPOL block: 0; mHTT-CaM PPI inh: 55*

What do the screens show for `CN(C)CCNC(=O)c1ccc(N2CCNC(c3ccccc3)C2)nc1` (configuration not stated)?
Pf apPOL block: 7; mHTT-CaM PPI inh: 11

Results for O=C1CC(c2ccc3c(c2)OCO3)CC2=C1C(c1ccc3c(c1)OCO3)Nc1ccccc1N2 (configuration not stated) ?
Pf apPOL block: -2; mHTT-CaM PPI inh: 27

What do the screens show for `O=C1NC(=O)/C(=C\c2cc(Br)c(Sc3ccc(Cl)cc3)o2)N1`?
Pf apPOL block: -3; mHTT-CaM PPI inh: 26

Results for S=C(NCCc1ccccc1)N1CCOCC1 ?
Pf apPOL block: -11

How did Cc1sc2cc(C(=O)N3CCC(C)CC3)[nH]c2c1CN1CCOCC1 do in these assays?
Pf apPOL block: -7; mHTT-CaM PPI inh: 69*

What do the screens show for `CC1(C)CC(=O)C2=C(C1)N(c1ccc(Br)cc1)C(N)=C(C#N)C2c1cccs1` (configuration not stated)?
Pf apPOL block: -3; mHTT-CaM PPI inh: 42

How did Cn1cccc1C(=O)C(C#N)=Cc1ccc(C#N)cc1 do in these assays?
Pf apPOL block: -4

How did CN(CC(=O)NC1CCCCC1)S(=O)(=O)c1ccc2[nH]c3c(c2c1)CCCC3 do in these assays?
Pf apPOL block: 0; mHTT-CaM PPI inh: 97*

What do the screens show for `Cc1ccc2c(c1)NC1(CCN(C(=O)c3cccc(F)c3)CC1)c1cccn1-2`?
Pf apPOL block: 1; mHTT-CaM PPI inh: 62*

Results for NC(=O)NC(Cc1ccccc1)Cc1ccccc1 ?
Pf apPOL block: 8; mHTT-CaM PPI inh: -3

How did CCOC(=O)c1[nH]c2c(c1C)C(=O)CC(C)(C)C2 do in these assays?
mHTT-CaM PPI inh: -1

How did Cc1cc(C)c2nc(N=C(N)NC(=O)C(C)(C)C)nc(C)c2c1 do in these assays?
Pf apPOL block: 5; mHTT-CaM PPI inh: 4
